Experimental data from PubChem BioAssay AID1159580 (chemical genetic matrix, 2015).
About 2,000 (36%) of roughly 5,500 compounds were called active. About 18% were inconclusive and are not listed. No stated cut-off is given here; in the data, active means normalized growth mostly below about 0.91 (no sharp cut-off); inconclusive means no clear call, values can overlap the other calls; inactive means mostly above about 0.92. The list shows a part of the results.

Assay: chemical genetic growth profiling, strain panel (AID 1159580);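 further: tested at 20 µM; growth read once vehicle control cultures reached saturation at 30 °C; 1 = growth at the plate median or of vehicle wells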
Details: growth OD

Measured: normalized growth

CO[C@H]1C[C@H](O[C@H]2[C@H](C)[C@@H](OC3O[C@H](C)C[C@H](N(C)C)[C@H]3OC(C)=O)[C@@H](C)C[C@]3(CO3)C(=O)[C@H](C)[C@@H](OC(C)=O)[C@@H](C)[C@@H](C)OC(=O)[C@@H]2C)O[C@@H](C)[C@@H]1OC(C)=O (some centres undefined)
inactive: S. cerevisiae deletion strains, locus YKL009W, strain mrt4, stronger effect = lower value 0.977 | S. cerevisiae deletion strains, locus YKL068W, stronger effect = lower value 0.995 | S. cerevisiae deletion strains, locus YKL085W, strain MDH1 (second series), stronger effect = lower value 0.989 | S. cerevisiae deletion strains, locus YKL085W, strain MDH1, stronger effect = lower value 0.989 | S. cerevisiae deletion strains, locus YKL160W, strain elf1, stronger effect = lower value 0.984 | S. cerevisiae deletion strains, locus YKL190W, strain CNB1, stronger effect = lower value 1 | S. cerevisiae deletion strains, locus YKR001C, strain vps1, stronger effect = lower value 0.982 | S. cerevisiae deletion strains, locus YKR026C, strain gcn3, stronger effect = lower value 0.982 | S. cerevisiae deletion strains, locus YKR091W, strain srl3, stronger effect = lower value 0.997 | S. cerevisiae deletion strains, locus YLL001W, strain dnm1, stronger effect = lower value 1.01 | S. cerevisiae deletion strains, locus YLL026W, stronger effect = lower value 1 | S. cerevisiae deletion strains, locus YLL041C, strain sdh2, stronger effect = lower value 1 | S. cerevisiae deletion strains, locus YLR027C, strain aat2, stronger effect = lower value 0.984 | S. cerevisiae deletion strains, locus YLR039C, strain RIC1, stronger effect = lower value 1.02 | S. cerevisiae deletion strains, locus YLR058C, strain SHM2, stronger effect = lower value 1.01 | S. cerevisiae deletion strains, locus YLR102C, strain apc9, stronger effect = lower value 0.989 | S. cerevisiae deletion strains, locus YLR113W, strain HOG1, stronger effect = lower value 0.978 | S. cerevisiae deletion strains, locus YLR221C, strain rsa3, stronger effect = lower value 0.99 | S. cerevisiae deletion strains, locus YLR258W, strain gsy2, stronger effect = lower value 0.997 | S. cerevisiae deletion strains, locus YLR262C, strain YPT6 (second series), stronger effect = lower value 0.983 | S. cerevisiae deletion strains, locus YLR262C, strain YPT6, stronger effect = lower value 1.02 | S. cerevisiae deletion strains, locus YLR268W, strain sec22, stronger effect = lower value 0.987 | S. cerevisiae deletion strains, locus YLR320W, strain mms22, stronger effect = lower value 0.993 | S. cerevisiae deletion strains, locus YLR330W, strain CHS5, stronger effect = lower value 1 | S. cerevisiae deletion strains, locus YLR342W, strain FKS1 (second series), stronger effect = lower value 0.983 | S. cerevisiae deletion strains, locus YLR342W, strain FKS1, stronger effect = lower value 0.982 | S. cerevisiae deletion strains, locus YLR357W, strain rsc2, stronger effect = lower value 0.997 | S. cerevisiae deletion strains, locus YLR370C, strain arc18, stronger effect = lower value 0.993 | S. cerevisiae deletion strains, locus YLR371W, strain rom2, stronger effect = lower value 0.983 | S. cerevisiae deletion strains, locus YLR384C, strain iki3, stronger effect = lower value 0.995 | S. cerevisiae deletion strains, locus YLR418C, strain cdc73, stronger effect = lower value 0.961 | S. cerevisiae deletion strains, locus YML016C, strain PPZ1, stronger effect = lower value 1.01 | S. cerevisiae deletion strains, locus YML032C, strain rad52, stronger effect = lower value 0.991 | S. cerevisiae deletion strains, locus YML120C, strain ndi1, stronger effect = lower value 0.989 | S. cerevisiae deletion strains, locus YML124C, strain tub3, stronger effect = lower value 0.985 | S. cerevisiae deletion strains, locus YMR058W, strain fet3, stronger effect = lower value 1 | S. cerevisiae deletion strains, locus YMR078C, strain ctf18, stronger effect = lower value 1 | S. cerevisiae deletion strains, locus YMR125W, strain sto1, stronger effect = lower value 0.975 | S. cerevisiae deletion strains, locus YMR129W, stronger effect = lower value 0.998 | S. cerevisiae deletion strains, locus YMR205C, strain PFK2, stronger effect = lower value 1.01 | S. cerevisiae deletion strains, locus YMR223W, strain ubp8, stronger effect = lower value 0.992 | S. cerevisiae deletion strains, locus YMR231W, strain pep5, stronger effect = lower value 0.997 | S. cerevisiae deletion strains, locus YMR263W, strain SAP30, stronger effect = lower value 1 | S. cerevisiae deletion strains, locus YMR307W, strain GAS1, stronger effect = lower value 0.962 | S. cerevisiae deletion strains, locus YNL067W, strain RPL9B, stronger effect = lower value 1.01 | S. cerevisiae deletion strains, locus YNL071W, strain lat1, stronger effect = lower value 0.975 | S. cerevisiae deletion strains, locus YNL183C, strain NPR1, stronger effect = lower value 0.932 | S. cerevisiae deletion strains, locus YNL209W, strain ssb2, stronger effect = lower value 0.99 | S. cerevisiae deletion strains, locus YNL233W, strain BNI4, stronger effect = lower value 1.02 | S. cerevisiae deletion strains, locus YNL248C, strain rpa49, stronger effect = lower value 1.01 | S. cerevisiae deletion strains, locus YNL250W, strain rad50, stronger effect = lower value 1.01 | S. cerevisiae deletion strains, locus YNL271C, strain bni1, stronger effect = lower value 0.985 | S. cerevisiae deletion strains, locus YNL298W, strain CLA4, stronger effect = lower value 0.969 | S. cerevisiae deletion strains, locus YNL307C, strain MCK1, stronger effect = lower value 0.987 | S. cerevisiae deletion strains, locus YNL322C, strain KRE1 (second series), stronger effect = lower value 0.992 | S. cerevisiae deletion strains, locus YNL322C, strain KRE1, stronger effect = lower value 1 | S. cerevisiae deletion strains, locus YNR049C, strain mso1, stronger effect = lower value 1 | S. cerevisiae deletion strains, locus YNR052C, strain pop2, stronger effect = lower value 0.998 | S. cerevisiae deletion strains, locus YOL006C, strain TOP1, stronger effect = lower value 1 | S. cerevisiae deletion strains, locus YOL012C, strain htz1 0.913 | S. cerevisiae deletion strains, locus YOL147C, strain pex11, stronger effect = lower value 0.992 | S. cerevisiae deletion strains, locus YOR001W, strain rrp6, stronger effect = lower value 1 | S. cerevisiae deletion strains, locus YOR061W, strain CKA2, stronger effect = lower value 1.01 | S. cerevisiae deletion strains, locus YOR069W, strain VPS5, stronger effect = lower value 1.01 | S. cerevisiae deletion strains, locus YOR070C, strain gyp1, stronger effect = lower value 1.01 | S. cerevisiae deletion strains, locus YOR080W, strain dia2, stronger effect = lower value 1 | S. cerevisiae deletion strains, locus YOR083W, strain WHI5, stronger effect = lower value 0.988 | S. cerevisiae deletion strains, locus YOR106W, strain vam3, stronger effect = lower value 1 | S. cerevisiae deletion strains, locus YOR136W, strain idh2, stronger effect = lower value 0.988 | S. cerevisiae deletion strains, locus YOR144C, strain elg1, stronger effect = lower value 0.985 | S. cerevisiae deletion strains, locus YOR184W, strain ser1, stronger effect = lower value 0.982 | S. cerevisiae deletion strains, locus YOR231W, strain MKK1, stronger effect = lower value 0.955 | S. cerevisiae deletion strains, locus YOR265W, strain rbl2, stronger effect = lower value 0.997 | S. cerevisiae deletion strains, locus YOR270C, strain vph1, stronger effect = lower value 1.02 | S. cerevisiae deletion strains, locus YOR290C, strain snf2, stronger effect = lower value 0.996 | S. cerevisiae deletion strains, locus YOR316C, strain cot1, stronger effect = lower value 0.993 | S. cerevisiae deletion strains, locus YPL051W, strain arl3, stronger effect = lower value 0.992 | S. cerevisiae deletion strains, locus YPL055C, strain LGE1, stronger effect = lower value 1.02 | S. cerevisiae deletion strains, locus YPL078C, strain atp4, stronger effect = lower value 1.01 | S. cerevisiae deletion strains, locus YPL106C, strain sse1, stronger effect = lower value 0.996 | S. cerevisiae deletion strains, locus YPL240C, strain hsp82, stronger effect = lower value 1 | S. cerevisiae deletion strains, locus YPL241C, strain CIN2, stronger effect = lower value 1 | S. cerevisiae deletion strains, locus YPL256C, strain CLN2, stronger effect = lower value 0.959 | S. cerevisiae deletion strains, locus YPR119W, strain clb2, stronger effect = lower value 0.986 | S. cerevisiae deletion strains, locus YPR141C, strain kar3, stronger effect = lower value 0.984 | S. cerevisiae deletion strains, locus YPR163C, strain tif3, stronger effect = lower value 0.99 | S. cerevisiae deletion strains, locus YPR167C, strain met16, stronger effect = lower value 0.979 | S. cerevisiae deletion strains, strain wtn01, stronger effect = lower value 0.975 | S. cerevisiae strains, strain wild type, stronger effect = lower value 1
